# The whole screen tested about 310,000 compounds, of which about 18,000 (5.8%) were called active. Inconclusive results (about 22%) are left out. The call rests on the fitted dose curve; in most records, active means well fitted inhibition curve with a large enough effect; inconclusive means small, poorly fitted or top-dose-only effect, or another doubt; inactive means no such curve, though single readings can be large or run the other way. Many of the other results were omitted from the sample, so actives are more common in it than they were.
# Test: Primary qHTS for delayed death inhibitors of the malarial parasite plastid, 48 hour incubation
# Conditions: P. falciparum luciferase growth in erythrocytes; series mostly up to 28.7 µM; activity change, negative = inhibition: at the top concentration
# Procedure, shortened: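 Here the parasites carry a stable luciferase gene and grow inside erythrocytes in Albumax-based RPMI medium with compound for one erythrocytic cycle. Activity is scored as loss of luminescent signal.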
# On the % scale 0 is the no-effect control and ±100 the full control effect; potency means the concentration at half of the fitted maximal effect.
SMILES,"activity change, negative = inhibition",Potency
COC(=O)c1ccc(N2CCOCC2)c(NC(=O)c2ccc(Br)o2)c1,2.02% (inactive),–
CN(C)c1ccc(CNC(=O)CN2C(=O)COc3ccc(S(=O)(=O)N4CCCC4)cc32)cc1,14.1% (inactive),–
O=C(CCc1nnc2ccc(NCc3ccco3)nn12)Nc1cc(F)ccc1F,8.55% (inactive),–
CCCCNC(=O)CN1C(=O)NC(Cc2ccccc2)(Cc2ccccc2)C1=O,-9.93% (inactive),–
O=C(NNC(=O)c1cc(S(=O)(=O)N2CCCCC2)ccc1Cl)c1ccccc1O,-15.4% (inactive),–
Cc1ccc(CN(CC(=O)NCC2CCCO2)S(=O)(=O)c2ccc(C)cc2)cc1 (centres undefined),6.34% (inactive),–
CC(Sc1nncn1C)C(=O)Nc1cc(C(F)(F)F)ccc1N1CCOCC1 (centres undefined),-8.46% (inactive),–
O=C(Nc1ccccc1-c1nc2ccccc2[nH]c1=O)c1cccs1,14.3% (inactive),–
CCCCCCC(=O)Nc1nc(C)c(-c2csc(Nc3cccc(OC)c3)n2)s1,–,5.22 µM (active)
COc1cc(/C=C2\SC(=S)N(Nc3ncc(C(F)(F)F)cc3Cl)C2=O)cc(OC)c1OC,4.07% (inactive),–
CCn1c(SCc2ccccc2)nc2c(c1=O)SCC2,-2.57% (inactive),–
CCOc1ccc(NS(=O)(=O)c2cc(C)c(C)cc2C)cc1,0.582% (inactive),–
O=C(CC1C(=O)NCCN1C(=O)c1ccc([N+](=O)[O-])cc1)Nc1cccc(Cl)c1 (centres undefined),2.97% (inactive),–
COc1ccc(C(=O)Oc2cc(/C=N/NS(=O)(=O)c3ccc(C)cc3)ccc2OC)cc1,-2.4% (inactive),–
NC(=O)c1cc(-c2cccnc2)nc2ccc(Br)cc12,-1.12% (inactive),–
O=[N+]([O-])c1ccc2c(c1)Nc1nc3ccccc3nc1N2,129% (inactive),–
CCNC(=S)Nc1ccc(OC(F)(F)F)cc1,9.67% (inactive),–
CC(=O)c1c(C)[nH]c(C(=O)CN2C(=O)NC(C)(C)C2=O)c1C,16.6% (inactive),–
CCOC(=O)c1c(CN(C)C)n(-c2ccccc2)c2cc(Br)c(O)cc12,–,1.17 µM (active)
CC(C)NC(=O)N1CCN(c2ccncc2S(=O)(=O)N2CCCCC2)CC1,-10.9% (inactive),–
O=C(Nc1ccc(S(=O)(=O)N2CCCCC2)cc1)c1cnccn1,5.07% (inactive),–
COc1ccc(/C=C2\SC(=O)N(CCC(=O)NC3CCS(=O)(=O)C3)C2=O)cc1 (centres undefined),106% (inactive),–

SMILES,"activity change, negative = inhibition",Potency
O=C(CSc1nc2[nH]ncc2c(=O)[nH]1)Nc1ccc(F)cc1,-26.2% (inactive),–
CCC(=O)OCCNc1nc(-c2ccccc2)nc2ccccc12,20.8% (inactive),–
O=C(Nc1cccc(F)c1)NC1CCCc2ccccc21 (centres undefined),-36.1% (inactive),–
CCOC(=O)N1CCN(C(=O)c2cn(C)c3ccc(S(=O)(=O)N(CC)CC)cc3c2=O)CC1,7.13% (inactive),–
CCCc1nc2ccccc2c(=O)n1/N=C/c1ccc(O)c(O)c1,0% (inactive),–
CCNC(=S)Nc1cccc(Cl)c1C,-16.4% (inactive),–
COC(=O)c1ccc(C(=O)NC2CC(C)(C)Cc3c2cnn3-c2ccc(F)cc2)nc1 (centres undefined),-23.5% (inactive),–
Cc1cccc(NC(=O)c2cccc(C(F)(F)F)c2)c1,18.1% (inactive),–
CC(C)CN(CC(C)C)C(=O)CN1c2cccc3cccc(c23)S1(=O)=O,9.64% (inactive),–
CCOc1ccc2[nH]c(=O)c(CN(CCCO)S(=O)(=O)c3ccc(F)cc3)cc2c1,-19% (inactive),–
Cn1c(N)cc(-c2ccc(F)cc2)c(C#N)c1=O,-9.99% (inactive),–
O=[N+]([O-])c1ccc(C=Nc2ccc(Cl)cc2Cl)s1,–,10.4 µM (active)
COC(=O)C1=C(O)/C(=C/c2ccc(OCC(=O)Nc3ccccc3)cc2)N=C1C,-10.6% (inactive),–
COc1ccc(S(=O)(=O)N2CCN(C(=O)NC3CCCCC3)CC2)cc1,6.95% (inactive),–
COc1ccc(C(=O)n2nc(C)c(Br)c2C)cc1OC,43.6% (inactive),–
COc1cc(/C=N/NC(=O)c2ccc(N3CCCC3=O)cc2)ccc1O,45.3% (inactive),–
CC1CC(=O)Nc2ccccc2N1S(=O)(=O)c1cccs1 (centres undefined),23.3% (inactive),–
CCCc1cc(-c2n[nH]c(=S)n2CC)c2ccccc2n1,–,1.31 µM (active)
CC(=O)NS(=O)(=O)c1ccc2c(c1)Cc1cc(S(=O)(=O)NC(C)=O)ccc1-2,20.5% (inactive),–
CC(C)NC(=O)C(c1ccc(F)cc1)N(C(=O)CCC(=O)Nc1ccccn1)c1ccccc1F (centres undefined),20.9% (inactive),–
O=C1CC[C@H](O)CCN1[C@H](CSc1ccc(Br)cc1)Cc1ccccc1,-4.11% (inactive),–
O=C(CN1CCCSc2ccccc21)N1CCN(S(=O)(=O)c2ccccc2)CC1,4.98% (inactive),–

SMILES,"activity change, negative = inhibition",Potency
CN(C(=O)CC1C(=O)NCCN1Cc1ccc2ccccc2c1)C1CCOCC1 (centres undefined),-7.75% (inactive),–
Cc1ccc(NC(=O)C(C)OC(=O)Cc2c[nH]c3ccccc23)cc1S(=O)(=O)N1CCOCC1 (centres undefined),–,5.22 µM (active)
O=C(NC(=S)Nc1ccccc1N1CCCCC1)c1ccc(F)cc1,–,8.28 µM (active)
CC1CC(C)CN(C(=O)C2CC(=O)N(c3ccc(F)cc3)C2)C1 (centres undefined),16.7% (inactive),–
CCc1noc(C)c1C(=O)NNC(=O)c1ccc(F)cc1,-2.99% (inactive),–
CC(NC(=O)CN(C)S(=O)(=O)c1ccc(F)cc1)C1CC2CCC1C2 (centres undefined),-23.8% (inactive),–
CCCc1cc(=O)oc2c(C)c(O)c(CN3CCCCC3)cc12,–,1.65 µM (active)
CN(Cc1ccccc1)C(=O)c1ccc(NC2=NC3CS(=O)(=O)CC3S2)cc1 (centres undefined),49.1% (inactive),–
Nc1ccn(C2CC(O)C(CO)O2)c(=O)n1 (centres undefined),24.6% (inactive),–
CC(C)N(C(=O)c1ccc(-c2ccccc2F)cc1)C(C)C,–,10.4 µM (active)
CNC(=O)c1ccsc1NC(=O)c1ccc(S(=O)(=O)N2CCOCC2)cc1,-5.56% (inactive),–
CCOc1ccc(NC(=O)CN(C)C(=O)c2c(C)noc2C)cc1OCC,5.49% (inactive),–
CN(CC(=O)NNC(=O)CNC(=O)c1ccccc1Cl)S(=O)(=O)c1ccc(Cl)cc1,10.7% (inactive),–
COc1cccc(-c2cc3nc4c(c(N5CCC6(CC5)OCCO6)n3n2)CCCC4)c1,–,2.94 µM (active)
Cc1ccc(S(=O)(=O)N2CCCCC2)cc1NC(=O)c1cccnc1,-15.5% (inactive),–
Cc1nn(CC(=O)NCCc2ccccc2)c(=O)c2cc3occc3n12,22.7% (inactive),–
CCS(=O)(=O)C1=NSC2=NC(=O)/C(=C\c3ccc(OS(=O)(=O)c4ccccc4)cc3)C(=N)N21,-13.3% (inactive),–
N=C(N)SCc1cccc2ccccc12,–,9.28 µM (active)
C=CCc1ccccc1OCC(O)CN1CCN(CCO)CC1 (centres undefined),-12.8% (inactive),–
CCOc1cc(N2CCOCC2)c(OCC)cc1NC(=O)COc1cccc2cccnc12,–,3.29 µM (active)
CC(C)CC(=O)NC(=S)NNC(=O)c1cccc([N+](=O)[O-])c1,–,14.7 µM (active)
CCc1cc(=O)oc2c(C)c(OCC(=O)NCCN3CCOCC3)ccc12,12.9% (inactive),–

SMILES,"activity change, negative = inhibition",Potency
COc1ccc(OCCn2ccnc2C)cc1,10.7% (inactive),–
Cc1ccc(S(=O)(=O)N[C@@H](Cc2ccccc2)C(=O)N2CCC(C(=O)N[C@H](C(=O)O)C(C)O)CC2)cc1 (some centres undefined),18.2% (inactive),–
CC1=C(C(=O)NC2CC(C)(C)Cc3c2cnn3-c2ccc(C)cc2)OCCO1 (centres undefined),-13.1% (inactive),–
COC(=O)c1cc(S(=O)(=O)NCC2CCN(Cc3ccc(Cl)cc3)CC2)cn1C,-25.3% (inactive),–
CC(CCc1ccccc1)NCC(O)c1cccc([N+](=O)[O-])c1 (centres undefined),–,0.233 µM (active)
Cc1ccc(NC(=S)NC2CCCC2)cc1,43.2% (inactive),–
CC(CC(=O)N1CCN(S(=O)(=O)c2ccccc2)CC1)n1cncn1 (centres undefined),21.2% (inactive),–
OCCNc1nc2ccccc2n1-c1ncnc2sc3c(c12)CCC3,–,6.57 µM (active)
CCc1nnc(NC(=O)C2CCN(C(=O)c3ccccc3C)CC2)s1,-2.64% (inactive),–
CCN(CC)S(=O)(=O)c1ccc(Cl)c(C(=O)NCCN2CCOCC2)c1,-1.82% (inactive),–
CCOC(=O)C1CCN(S(=O)(=O)c2c(C)noc2C)CC1,24.2% (inactive),–
Cc1ccc(-c2csc(NNC(=O)c3ccccc3)n2)cc1,–,2.33 µM (active)
CCN(CC(=O)NCCc1ccccc1)S(=O)(=O)c1ccccc1,1.84% (inactive),–
COc1cccc(N(C(=O)c2snc(C(N)=O)c2N)C(C(=O)NCC2CCCO2)c2c[nH]c3ccccc23)c1 (centres undefined),–,9.28 µM (active)
Cc1sc2ncn(CC(=O)NCCCC(=O)N3CCN(c4ccccc4F)CC3)c(=O)c2c1C,17.2% (inactive),–
COC(=O)c1ccc(CSc2ccc(S(=O)(=O)N3CCCCC3)cn2)cc1,-17.8% (inactive),–
O=C(CCC1CCCCC1)Nc1cc(C(F)(F)F)ccc1N1CCOCC1,–,11.7 µM (active)
Cc1cccc(-c2c(NC(=O)c3ccco3)oc3ccc(Cl)cc3c2=O)c1,26.5% (inactive),–
COc1cccc(N2C(=O)CC(N3CCc4ccccc4C3)C2=O)c1 (centres undefined),2.48% (inactive),–
c1ccc(NCc2cccc3ccccc23)nc1,5.25% (inactive),–
COc1ccc(NC(=S)NCCNC(C)=O)cc1,6.26% (inactive),–
COc1ccc(C(=O)NC2CC(C)(C)NC(C)(C)C2)cc1OC,7.82% (inactive),–

SMILES,"activity change, negative = inhibition",Potency
CC1CCCCN1CC(=O)NCc1ccc2c(c1)OCO2 (centres undefined),13.3% (inactive),–
COc1ccccc1N1CC(C(=O)Nc2nnc(SCC(=O)NC(C)C)s2)CC1=O (centres undefined),17.1% (inactive),–
COc1cc2[nH]c(=O)n(Cc3ccc(C(=O)NC4CCN(Cc5ccccc5)CC4)cc3)c(=O)c2cc1OC,–,13.1 µM (active)
O=C(NCc1ccc(Cl)c(Cl)c1)c1cccnc1,-4.1% (inactive),–
CCOC(=O)c1[nH]c2c(c1-c1ccccc1)C(=O)CC(c1ccc(Cl)cc1)C2 (centres undefined),22.1% (inactive),–
O=C(COCc1cc(-c2ccc3c(c2)OCO3)on1)N1CCN(c2cccc(Cl)c2)CC1,27.3% (inactive),–
O=C(O)Cc1ccc(NC(=O)Nc2cccc3ccccc23)cc1,11% (inactive),–
O=C(NCc1ccco1)c1cc(-c2cccnc2)nc2ccc(Cl)cc12,–,10.4 µM (active)
COc1c(O)ccc2c1CN1CCc3cc4c(cc3C1C2)OCO4 (centres undefined),–,1.85 µM (active)
CCOCc1c(C(=O)N2CCN(Cc3ccc(Br)s3)CC2)oc2ccccc12,–,13.1 µM (active)
Cc1noc(C)c1CSCC(=O)Nc1ccc(Br)cc1Cl,14.8% (inactive),–
COc1ccccc1CN1CC(C(=O)NCCc2cn[nH]c2)CCC1=O (centres undefined),6.82% (inactive),–
O=C(NCCc1ccc(F)cc1)c1n[nH]c2ccccc12,62.1% (inactive),–
COc1ccc(-c2n[nH]c(C)c2-c2ccc(OC)c(OC)c2)c(O)c1,–,13.1 µM (active)
Cc1ccc(NS(=O)(=O)c2ccc(C(=O)NCCCN3CCOCC3)cc2)cc1,4.35% (inactive),–
CCc1ccc2[nH]c(=O)c(Cc3ccccc3)c(O)c2c1,-10.4% (inactive),–
CCN(CC)S(=O)(=O)c1ccc(N2CCOCC2)c(NC(=O)C2COc3ccccc3O2)c1 (centres undefined),12.5% (inactive),–
Cc1ccc(C)c(OCCC(=O)OCC(=O)N2CCN(c3ccccc3)CC2)c1,7.54% (inactive),–
COc1ccc2oc(=O)cc(CN3CCOCC3)c2c1,-29% (inactive),–
Cc1cc(NC(=O)CCC(=O)N(CC(=O)NCC2CCCO2)c2ccccc2)no1 (centres undefined),3.81% (inactive),–
CCN1/C(=C/C(=S)Nc2ccccc2)Sc2ccccc21,4.72% (inactive),–

# From PubChem BioAssay AID504832 (National Center for Advancing Translational Sciences (NCATS), 2011)
